PMP22 txn prim – PMP22 gene transcription modulation. Potency, µM (top dose mostly 57.5 µM), without a hit: at the top dose activity change, negative = inhibition, actives largely listed as inhibitors. 43,000 tested, 2% active. AID 1508649. S16 Pmp22-F2sN Schwann cells, FLuc/NLuc coincidence luminescence, 24 h; active = clear falling dose curves in both reporters; inconclusive = both reporters move, but less clearly or upward; inactive = either reporter flat; the % is the NLuc reporter signal; also: % is scaled to controls: 0 for no effect and ±100 for the full control effect
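qHTS, 1536-well. Cells seeded, compounds added by pin tool, 24 h 37C. Nano-Glo reagent 1 (lysis/FLuc), 10 min RT, read; Stop&Glo, 10 min RT, read NLuc.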
S16 F2sN tox – S16 Schwann cell cytotoxicity | S16 Pmp22-F2sN Schwann cells viability, CellTiter-Glo, 24 h | Potency, µM (series often up to 57.5 µM), for the others: top-dose activity change, negative = cytotoxicity, actives largely listed as cytotoxic | 43,000 tested, 0.48% active | AID 1508642; also: % is scaled to controls: 0 for no effect and ±100 for the full control effect; nearly all actives have a fitted effect of over 65% in size
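Used to flag compounds lowering reporter output through toxicity, this quantitative HTS measures ATP-based CellTiter-Glo luminescence in S16 Pmp22-F2sN Schwann cells after 24 h compound exposure at 37C.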
HTT prom inh – inhibitors of huntingtin promoter activity. HEK293 HTT promoter firefly luciferase reporter, 24 h. Potency, µM (titrated, usually from 57.5 µM), for inactives: at the highest dose activity change, negative = inhibition, most hits filed as inhibitors. 48,000 tested, 0.93% active. AID 1508623; also: nearly all actives have a fitted effect of over 50% in size
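HEK293 cells carrying firefly luciferase reporters were seeded at 2,500 per well in Opti-MEM and cultured for 24 h. They were then treated with compounds at up to 57.5 uM final for 24 h at 37 degrees C before Dual-Glo luminescence readout.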
OvCa metastasis – blocks SKOV3ip1 adhesion and invasion in omental model; 46,000 tested, 0.1% active; AID 1963576; SKOV3ip1-GFP adhesion/invasion on 3D omental model, fluorescence; Potency, µM (doses to about 45.8 µM), without a hit: at the highest dose activity change, negative = inhibition, actives largely listed as inhibitors;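 also: plate controls were DMSO wells for no effect and tomatine positive control wells for full effect; nearly all actives have a fitted effect of over 65% in size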
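qHTS, 4-pt dose (0.36-46 umol/L); SKOV3ip1-GFP, 1,200 cells/well, no FBS; primary omental fibroblast/mesothelial co-culture 48 h pre-grown; 2 h RT + 16 h 37 C; PBS wash, 4% PFA; GFP count 488/509 nm.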
pS6 MEF inh – mTORC1 pathway inhibition measured by phospho-rpS6; Tsc2-/- p53-/- MEF, phospho-rpS6 immunofluorescence/PI, 24 h; Potency, µM (highest dose often 38.3 µM), without a hit: at the top dose activity change, negative = inhibition, usual class: inhibitors; 44,000 tested, 0.78% active; AID 493208;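 also: plate controls were DMSO for no effect and rapamycin for full effect; nearly all actives have a fitted effect of over 50% in size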
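Compounds act on Tsc2-/-, p53-/- fibroblasts carrying an empty vector for 24 h before fixation and dual staining for phospho-S6 and DNA (propidium iodide). Values are percentages of cells above a rapamycin-defined pS6/PI threshold.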
HTT-AS promoter – HTT-AS promoter activation | HEK293 HTT-AS promoter firefly luciferase reporter, 24 h; response scale: percent change from vehicle, -100% = no light | 48,000 tested, 0.24% active | Potency, µM (top dose mostly 57.5 µM), for inactives: at the top dose activity change, positive = activation, usual class: activators; also: nearly all actives have a fitted effect of over 55% in size
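Firefly luciferase signal from promoter-reporter HEK293 cells was scaled between vehicle (0%) and zero RLU (-100%). Compounds were tested at final concentrations of up to 57.5 uM over 24 h at 37 degrees C. PTC124 at 50 uM final served as control inhibitor.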
Starred values were filed as active, the others as inactive. The list is not random: actives were taken first. Their share in the collection is about 3.6%. Unless noted, calls follow the shape of the dose curve; as a rule, active = well fitted curve in the direction sought with a large enough effect; inconclusive = small, poorly fitted or top-dose-only effect, or another doubt; inactive = no such curve, though single readings can be large; an effect the other way counts as inactive or inconclusive. Potency is read from the fitted curve at half-maximal effect.

Screening COc1cc(C(C)C)c(Oc2cnc(NC(CO)CO)nc2N)cc1I returned HTT prom inh -11%, OvCa metastasis -8% and HTT-AS promoter -13%.
Screening CC(C)CS(=O)(=O)c1oc(-c2ccc(F)cc2)nc1S(=O)(=O)c1ccccc1 returned PMP22 txn prim inconclusive, S16 F2sN tox 4.5µM*, HTT prom inh inconclusive, OvCa metastasis inconclusive, pS6 MEF inh 0.74µM* and HTT-AS promoter -94%.
For Cc1cc(C)c(S(=O)(=O)NCC(c2cccs2)S(=O)(=O)c2ccccc2)c(C)c1 (centres undefined) the results were PMP22 txn prim inconclusive, S16 F2sN tox 13µM*, HTT prom inh -29%, OvCa metastasis inconclusive, pS6 MEF inh inconclusive and HTT-AS promoter -39%.
`Cc1ccc(C)c(CN2C(=O)C(=O)c3ccccc32)c1` gave PMP22 txn prim inconclusive, S16 F2sN tox inconclusive, HTT prom inh -24%, OvCa metastasis 1%, pS6 MEF inh 2.9µM* and HTT-AS promoter -25%.
For O=C(O)Cn1nnc(-c2cc(N3CCC(Oc4cc(F)ccc4Br)CC3)no2)n1 the results were HTT prom inh inconclusive, OvCa metastasis 2% and HTT-AS promoter -34%.
CC1CCC(Nc2ncnc3onc(-c4ccc(Cl)cc4)c23)CC1 (centres undefined) was read as PMP22 txn prim -10%, S16 F2sN tox -1%, HTT prom inh inconclusive, OvCa metastasis -3%, pS6 MEF inh -6% and HTT-AS promoter -31%.
Screening CCOc1ccc(-c2cc(CCCC(=O)NCCc3ccc(OCC)c(OCC)c3)no2)cc1 returned PMP22 txn prim -11%, S16 F2sN tox -2%, HTT prom inh inconclusive, OvCa metastasis -10%, pS6 MEF inh -10% and HTT-AS promoter -80%.
`O=C(Nc1ccc(F)cc1)c1csc2c1CCCCC2` gave PMP22 txn prim -19%, S16 F2sN tox -14%, HTT prom inh inconclusive, OvCa metastasis 16%, pS6 MEF inh inconclusive and HTT-AS promoter -95%.
`CC(Sc1ncc(S(=O)(=O)c2ccc(C(C)C)cc2)c(N)n1)C(=O)Nc1ccccc1` (centres undefined) gave PMP22 txn prim inconclusive, S16 F2sN tox 5%, HTT prom inh 32µM*, OvCa metastasis inactive, pS6 MEF inh -8% and HTT-AS promoter -47%.
For Fc1ccc(CNc2ncnc3ccc(F)cc23)cc1 the results were HTT prom inh -34%, OvCa metastasis 2% and HTT-AS promoter -92%.
For COc1ccc(C2CC(=O)c3c([nH]c(C(=O)OC4CCC(C)CC4)c3C)C2)cc1OC (centres undefined) the results were PMP22 txn prim 5%, S16 F2sN tox -1%, HTT prom inh -20%, OvCa metastasis 2%, pS6 MEF inh 0% and HTT-AS promoter -22%.
For CC(C)(C)OC(=O)Nc1ccc(-c2cc(C(=O)NCCCCCCC(=O)NO)no2)cc1 the results were HTT prom inh -11%, OvCa metastasis 2% and HTT-AS promoter -35%.
Screening Cc1cccc(NC(=O)c2c(NC(=O)C(F)(F)F)sc3c2CCCCC3)c1 returned PMP22 txn prim 10µM*, S16 F2sN tox inconclusive, HTT prom inh 2µM*, OvCa metastasis inconclusive, pS6 MEF inh -13% and HTT-AS promoter -92%.
